These results are taken from PubChem BioAssay (NCI).

Compounds without any hit were thinned out: in the full panel of roughly 83,000, 20% have a hit.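 96-well plates, one dose, 48 hours. Percent growth reported; active if below 10.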 Values without a mark were called inactive. Activity calls are given as the source filed them.

The test deals with MDA-MB-468 breast. In words: NCI-60 one-dose screen, 48 h (100 = growth as untreated, 0 = no growth, -100 = all killed). The following applies: 10 µM unless noted.

As to `Clc1ccc2[nH]cc(-c3cncn3CCc3ccc4c(c3)OCO4)c2c1`, the growth was 6.19% (active).
As to `O=C(N/N=C/C[C@@H]1[C@@H](/C=C/[C@@H](O)COc2cccc(Cl)c2)[C@H](O)C[C@@H]1O)c1ccncc1`, the growth was 97.9%.
Next, `CC(=O)N1c2ccccc2NC2=C(C(=O)N(C)C2(C)C)C1C` (centres undefined): 19.2%.
As for `CCOC(=O)c1c(NC(=O)c2cccc(C(F)(F)F)c2)sc2c1CCC(=O)C2`, the figure is -9.5% (active); as for `C/C(=C(/c1ccc(O)cc1)c1ccc(OCCN2CCCC2)cc1)c1ccc(Cl)cc1`, 13.5%; as for `O=C(CSc1nc2ccc([N+](=O)[O-])cc2[nH]1)Nc1cccc(Cl)c1`, -10.4% (active).
Regarding `Cc1cc(=O)n(C(=S)Nc2ccc(Cl)cc2)c2cc(O)ccc12`, the growth is 98.7%.
Next, `O=C(Nc1ccncc1)C(=O)c1cn(S(=O)(=O)c2cccc(Cl)c2)c2ccccc12`: 31.2%; `COCCn1c(Nc2ccc(C(=O)NO)cc2)nc2ccccc21`: 63.7%.
